Calls of active or inactive are those of the source. Unless noted, the call rests on the fitted dose curve; in most records, active means well fitted curve in the direction sought with a large enough effect in the repeat runs; inconclusive means weak or mixed curves; inactive means no such curve, though single readings can be large; an effect the other way counts as inactive or inconclusive.
How the values were obtained:
[1] = qHTS assay to identify small molecule antagonists of the thyroid receptor (TR) signaling pathway (AID 743065); further: nearly all actives have a fitted effect of over 55% in size
Summary of the method: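 GH3.TRE-Luc rat pituitary cells carrying two TR response elements driving luciferase were plated for 4 h, given compound plus 1 nM T3 (final), and incubated 23.5 h at 37 C. ONE-Glo luminescence measured reporter inhibition; CellTiter-Fluor fluorescence tracked cytotoxicity.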

[2] = system: thyroid hormone receptor (rat, GH3 cells); assay: qHTS assay to identify small molecule agonists of the thyroid receptor (TR) signaling pathway (AID 743066; calls by dose curve)
[3] = target: Estrogen receptor (Homo sapiens) (UniProt P03372); assay: qHTS assay to identify small molecule antagonists of the estrogen receptor alpha (ER-alpha) signaling pathway (AID 743069; active means well fitted curve in the direction sought with a large enough effect in the signal ratio in the repeat runs, not every such curve was filed as active; inconclusive means weak or mixed curves, or effect the other way; inactive means no such curve, though single readings can be large or run the other way; the % refers to the signal ratio)
Sequence of Estrogen receptor (Homo sapiens) (P03372 whole entry, looked up): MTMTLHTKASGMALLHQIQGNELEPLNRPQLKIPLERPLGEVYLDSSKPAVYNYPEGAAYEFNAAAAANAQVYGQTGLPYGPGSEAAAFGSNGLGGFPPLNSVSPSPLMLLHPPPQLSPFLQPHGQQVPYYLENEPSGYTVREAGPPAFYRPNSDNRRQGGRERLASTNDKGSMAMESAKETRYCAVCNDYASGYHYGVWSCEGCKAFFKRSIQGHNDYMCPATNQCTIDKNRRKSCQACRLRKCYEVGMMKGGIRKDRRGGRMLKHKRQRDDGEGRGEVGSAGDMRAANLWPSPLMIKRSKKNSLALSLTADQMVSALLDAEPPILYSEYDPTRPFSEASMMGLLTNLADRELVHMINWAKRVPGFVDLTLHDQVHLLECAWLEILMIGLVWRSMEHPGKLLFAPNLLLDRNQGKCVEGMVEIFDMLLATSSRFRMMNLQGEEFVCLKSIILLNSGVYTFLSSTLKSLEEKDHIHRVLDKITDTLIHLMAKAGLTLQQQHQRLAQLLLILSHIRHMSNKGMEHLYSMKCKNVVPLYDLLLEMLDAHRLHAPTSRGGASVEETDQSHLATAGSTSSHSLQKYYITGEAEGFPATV
Summary of the method: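 HEK293 cells stably carrying an ER-alpha-UAS-bla beta-lactamase reporter were pre-cultured overnight in 2% charcoal-stripped FBS medium. Test compounds in DMSO were added together with 17beta-estradiol for 18 hr at 37C. Read-out was fluorescence after 2 hr with LiveBLAzer B/G FRET substrate at room temperature.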

[4] = qHTS assay to identify small molecule antagonists of the estrogen receptor alpha (ER-alpha) signaling pathway - cell viability counter screen (AID 743074; calls by dose curve; further: nearly all actives have a fitted effect of over 45% in size)
[5] = target: Estrogen receptor (Homo sapiens) (UniProt P03372); assay: qHTS assay to identify small molecule agonists of the estrogen receptor alpha (ER-alpha) signaling pathway using the BG1 cell line (AID 743079); conditions: BG1Luc4E2 cells, ERE-luciferase agonist, 22 h; activation: at 70.3 µM (top of the series); further: nearly all actives have a fitted effect of over 20% in size
[6] = qHTS assay to identify small molecule antagonists of the estrogen receptor alpha (ER-alpha) signaling pathway using the BG1 cell line (AID 743080; calls by dose curve;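 further: BG1 cells stimulated with 17beta-estradiol alongside compound; nearly all actives have a fitted effect of over 25% in size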)
Summary of the method: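 Seeding, 24 h rest, compound transfer from DMSO, 17beta-estradiol addition, 21.5 h incubation, CellTiter-Fluor (30 min, 37 C), then ONE-Glo (30 min, room temperature): this sequence was run on BG1-Luc-4E2 reporter cells.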

[7] = qHTS assay to identify small molecule antagonists of the estrogen receptor alpha (ER-alpha) signaling pathway using the BG1 cell line - cell viability counter screen (AID 743081);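 further: compound given together with 17beta-estradiol as the ER stimulus; nearly all actives have a fitted effect of over 45% in size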
Aromatase (Homo sapiens) = Aromatase (Homo sapiens) (UniProt P11511); assay: qHTS assay to identify aromatase inhibitors (AID 743083); further: nearly all actives have a fitted effect of over 55% in size
Sequence of Aromatase (Homo sapiens) (P11511 whole entry, looked up): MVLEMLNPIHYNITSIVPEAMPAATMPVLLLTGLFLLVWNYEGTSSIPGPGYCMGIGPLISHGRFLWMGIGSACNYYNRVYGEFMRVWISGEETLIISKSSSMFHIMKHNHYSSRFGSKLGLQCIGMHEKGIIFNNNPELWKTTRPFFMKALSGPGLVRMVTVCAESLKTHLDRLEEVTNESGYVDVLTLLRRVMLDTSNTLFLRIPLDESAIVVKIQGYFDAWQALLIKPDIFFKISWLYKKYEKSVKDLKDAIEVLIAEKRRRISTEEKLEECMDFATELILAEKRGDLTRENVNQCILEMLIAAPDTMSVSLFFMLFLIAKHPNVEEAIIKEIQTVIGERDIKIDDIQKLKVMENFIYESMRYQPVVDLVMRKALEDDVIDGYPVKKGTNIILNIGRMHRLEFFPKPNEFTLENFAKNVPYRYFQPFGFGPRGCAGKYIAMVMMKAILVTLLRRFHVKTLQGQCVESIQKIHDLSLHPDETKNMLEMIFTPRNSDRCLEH

[8] = qHTS assay to identify aromatase inhibitors - cell viability counter screen (AID 743084);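 further: cells stimulated with testosterone during compound exposure; nearly all actives have a fitted effect of over 55% in size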
[9] = target: Estrogen receptor (Homo sapiens) (UniProt P03372); assay: qHTS assay to identify small molecule agonists of the estrogen receptor alpha (ER-alpha) signaling pathway (AID 743075; calls by dose curve)
On the % scale 0 is the no-effect control and ±100 the full control effect; potency means the concentration at half of the fitted maximal effect.

N#CCCl
active: Potency [5] 28.4 µM
inactive: Potency [1] | Potency [2] | Potency [3] | Potency [4] | Potency [6] | Potency [7] | Potency (Aromatase (Homo sapiens)) | Potency [8]

CCNc1nc(NC(C)C(C)C)nc(SC)n1 (stereo not given)
inactive: Potency [1] | Potency [2] | Potency [3] | Potency [4] | Potency [9] | Potency [5] | Potency [6] | Potency [7] | Potency (Aromatase (Homo sapiens)) | Potency [8]

O=S(=O)(O)F
inactive: Potency [1] | Potency [2] | Potency [3] | Potency [9] | Potency [5] | Potency [6] | Potency [7] | Potency (Aromatase (Homo sapiens)) | Potency [8]

CSC(C)(C)/C=N/O
inactive: Potency [1] | Potency [2] | Potency [3] | Potency [4] | Potency [9] | Potency [6] | Potency [7] | Potency (Aromatase (Homo sapiens)) | Potency [8]

c1ccc(Nc2ccc(Nc3ccccc3)cc2)cc1
inactive: Potency [2] | Potency [4] | Potency [7] | Potency (Aromatase (Homo sapiens))
active: Potency [1] 9.65 µM | Potency [3] 1.73 µM [inconclusive] | Potency [5] 6.09 µM

O=[N+]([O-])c1ccc(Cl)c(Cl)c1Cl
inactive: Potency [1] | Potency [2] | Potency [3] | Potency [4] | Potency [5] | Potency [6] | Potency [7] | Potency (Aromatase (Homo sapiens)) | Potency [8]

NC(=O)C(Cl)Cl
inactive: Potency [1] | Potency [2] | Potency [4] | Potency [7] | Potency (Aromatase (Homo sapiens)) | Potency [8]

O=[N+]([O-])C(Br)Br
inactive: Potency [1] | Potency [2] | Potency [4] | Potency [7]

Brc1cccc(-c2ccccc2)c1
inactive: Potency [1] | Potency [2] | Potency [4] | Potency [9] | Potency [6] | Potency [7] | Potency (Aromatase (Homo sapiens)) | Potency [8]

CCC(C)Br (stereo not given)
inactive: Potency [1] | Potency [2] | Potency [4] | Potency [7] | Potency (Aromatase (Homo sapiens)) | Potency [8]

CSSC
inactive: Potency [1] | Potency [2] | Potency [4] | Potency [7]

C=C(C)C(=O)[O][Sn]([CH2]CCC)([CH2]CCC)[CH2]CCC
active: Potency [1] 0.306 µM | Potency [2] 30.6 nM | Potency [4] 1.74 µM | Potency [6] 344 nM | Potency [7] 1.37 µM | Potency (Aromatase (Homo sapiens)) 3.86 µM | Potency [8] 2.73 µM

CNC(C)(C)Cc1ccccc1
inactive: Potency [1] | Potency [2] | Potency [4] | Potency [6] | Potency [7] | Potency (Aromatase (Homo sapiens)) | Potency [8]

NC1CCC(CC2CCC(N)CC2)CC1 (stereo not given)
inactive: Potency [1] | Potency [2] | Potency [4] | Potency [9] | Potency [5] | Potency [6] | Potency (Aromatase (Homo sapiens))

Cc1nn(-c2cc(NS(C)(=O)=O)c(Cl)cc2Cl)c(=O)n1C(F)F
inactive: Potency [1] | Potency [2] | Potency [4] | Potency [7] | Potency (Aromatase (Homo sapiens)) | Potency [8]

CC1(C)[C@H](/C=C2\CCSC2=O)[C@@H]1C(=O)OCc1coc(Cc2ccccc2)c1
inactive: Potency [2] | Potency [4] | Potency [9] | Potency [7] | Potency (Aromatase (Homo sapiens)) | Potency [8]
active: Potency [1] 43.3 µM | Potency [6] 68600 nM

O=C1C[C@@H]2OCC=C3CN4CC[C@]56c7ccccc7N1[C@H]5[C@H]2[C@H]3C[C@H]46
inactive: Potency [1] | Potency [2] | Potency [4] | Potency [7] | Potency (Aromatase (Homo sapiens)) | Potency [8]

C=CC(=O)[O][Sn]([CH2]CCC)([CH2]CCC)[CH2]CCC
active: Potency [1] 0.611 µM | Potency [2] 193 nM | Potency [4] 1.1 µM | Potency [6] 433 nM | Potency [7] 5.45 µM | Potency (Aromatase (Homo sapiens)) 5.45 µM | Potency [8] 3.44 µM

COC(=O)c1ccccc1S(=O)(=O)NC(=O)Nc1nc(C)nc(OC)n1
inactive: Potency [1] | Potency [2] | Potency [4] | Potency [7] | Potency (Aromatase (Homo sapiens)) | Potency [8]

N#Cc1sc2c(=O)c3ccccc3c(=O)c=2sc1C#N
inactive: Potency [2]
active: Potency [1] 24.3 µM | Potency [4] 54.9 µM | Potency [7] 27.3 µM | Potency (Aromatase (Homo sapiens)) 2.17 µM | Potency [8] 4.33 µM

Cc1cc(C2CC2)nc(Nc2ccccc2)n1
active: Potency [1] 54.5 µM | Potency [5] 9.69 µM
inactive: Potency [2] | Potency [4] | Potency [9] | Potency (Aromatase (Homo sapiens))

C#CC1(O)CCCCC1
inactive: Potency [1] | Potency [2] | Potency [4] | Potency [7] | Potency (Aromatase (Homo sapiens)) | Potency [8]

Nc1nc(N)c(N)c(N)n1
inactive: Potency [1] | Potency [2] | Potency [4] | Potency [6] | Potency (Aromatase (Homo sapiens))

Oc1ccc(Cl)c(Cl)c1
active: Potency [1] 60.2 µM | Potency [9] 60.7 µM [inconclusive]
inactive: Potency [2] | Potency [4] | Potency [6] | Potency [7] | Potency (Aromatase (Homo sapiens)) | Potency [8]

Nc1cc(Cl)ccc1Cl
inactive: Potency [1] | Potency [2] | Potency [4] | Potency [7]

Nc1ccccc1-c1ccccc1
inactive: Potency [1] | Potency [2] | Potency [4] | Potency [9] | Potency [7] | Potency (Aromatase (Homo sapiens)) | Potency [8]

O=C(NC(=O)c1ccccc1Cl)Nc1ccc(OC(F)(F)F)cc1
inactive: Potency [1] | Potency [2] | Potency [4] | Potency [7] | Potency (Aromatase (Homo sapiens)) | Potency [8]

CCOP(=O)(OCC)Oc1cc(C)nc(C(C)C)n1
inactive: Potency [1] | Potency [2] | Potency [4] | Potency [7] | Potency (Aromatase (Homo sapiens)) | Potency [8]

Clc1c(Cl)c(Cl)c(Cl)c(Cl)c1Cl
inactive: activity, negative = inhibition [1] 0.884% [at 8.44 µM] | activation [2] -1.24% [at 8.08 µM] | activity, negative = cytotoxicity [4] 18.2% [at 6.72 µM] | activity change, negative = cytotoxicity [7] 5.59% [at 8.47 µM]

CN=C=O
inactive: Potency [1] | Potency [2] | Potency [4] | Potency [7] | Potency (Aromatase (Homo sapiens)) | Potency [8]

CNC(=O)O/N=C(\C)C(C)S(C)(=O)=O (stereo not given)
inactive: Potency [1] | Potency [2] | Potency [4] | Potency [7] | Potency (Aromatase (Homo sapiens)) | Potency [8]

Source: PubChem BioAssay (Tox21)
